This is an account of results in PubChem BioAssay.

Values without a mark were called inactive. Active and inactive are the calls of the source.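 The calls were made as follows, unless noted: active = mean inhibition over 43.08%, the solvent-only control mean plus 3 SD; inactive = the rest.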

The target in test [1] is Nuclear receptor coactivator 3 (Homo sapiens) (UniProt Q9Y6Q9). In words: NCOA3 GAL4-fusion reporter inhibition – cell-based, luminescence, quadruplicate, confirmation (AID 588792).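 Also: 0% = DMSO treated cells and 100% = gossypol at 36 µM.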 As to conditions: HEK293 GAL4-SRC3 luciferase reporter, at 3.6 µM, stronger effect = higher value.
In test [2] the test system is transactivating tegument protein VP16 (Human herpesvirus 1), Gal4-VP16 luciferase reporter. The test is described as follows: repression of VP16-driven luciferase reporter – cell-based, luminescence, high throughput, counter-screen for SRC3 inhibitor project (AID 588794; in the data active = inhibition above about 30%). As to conditions: mammalian cells, at 3.6 µM, stronger effect = higher value.

For orientation: inhibition means the change of the read-out against control, counted positive when it falls.

Chain of Nuclear receptor coactivator 3 (Homo sapiens) (Q9Y6Q9 whole entry, looked up, the tested form may be a part): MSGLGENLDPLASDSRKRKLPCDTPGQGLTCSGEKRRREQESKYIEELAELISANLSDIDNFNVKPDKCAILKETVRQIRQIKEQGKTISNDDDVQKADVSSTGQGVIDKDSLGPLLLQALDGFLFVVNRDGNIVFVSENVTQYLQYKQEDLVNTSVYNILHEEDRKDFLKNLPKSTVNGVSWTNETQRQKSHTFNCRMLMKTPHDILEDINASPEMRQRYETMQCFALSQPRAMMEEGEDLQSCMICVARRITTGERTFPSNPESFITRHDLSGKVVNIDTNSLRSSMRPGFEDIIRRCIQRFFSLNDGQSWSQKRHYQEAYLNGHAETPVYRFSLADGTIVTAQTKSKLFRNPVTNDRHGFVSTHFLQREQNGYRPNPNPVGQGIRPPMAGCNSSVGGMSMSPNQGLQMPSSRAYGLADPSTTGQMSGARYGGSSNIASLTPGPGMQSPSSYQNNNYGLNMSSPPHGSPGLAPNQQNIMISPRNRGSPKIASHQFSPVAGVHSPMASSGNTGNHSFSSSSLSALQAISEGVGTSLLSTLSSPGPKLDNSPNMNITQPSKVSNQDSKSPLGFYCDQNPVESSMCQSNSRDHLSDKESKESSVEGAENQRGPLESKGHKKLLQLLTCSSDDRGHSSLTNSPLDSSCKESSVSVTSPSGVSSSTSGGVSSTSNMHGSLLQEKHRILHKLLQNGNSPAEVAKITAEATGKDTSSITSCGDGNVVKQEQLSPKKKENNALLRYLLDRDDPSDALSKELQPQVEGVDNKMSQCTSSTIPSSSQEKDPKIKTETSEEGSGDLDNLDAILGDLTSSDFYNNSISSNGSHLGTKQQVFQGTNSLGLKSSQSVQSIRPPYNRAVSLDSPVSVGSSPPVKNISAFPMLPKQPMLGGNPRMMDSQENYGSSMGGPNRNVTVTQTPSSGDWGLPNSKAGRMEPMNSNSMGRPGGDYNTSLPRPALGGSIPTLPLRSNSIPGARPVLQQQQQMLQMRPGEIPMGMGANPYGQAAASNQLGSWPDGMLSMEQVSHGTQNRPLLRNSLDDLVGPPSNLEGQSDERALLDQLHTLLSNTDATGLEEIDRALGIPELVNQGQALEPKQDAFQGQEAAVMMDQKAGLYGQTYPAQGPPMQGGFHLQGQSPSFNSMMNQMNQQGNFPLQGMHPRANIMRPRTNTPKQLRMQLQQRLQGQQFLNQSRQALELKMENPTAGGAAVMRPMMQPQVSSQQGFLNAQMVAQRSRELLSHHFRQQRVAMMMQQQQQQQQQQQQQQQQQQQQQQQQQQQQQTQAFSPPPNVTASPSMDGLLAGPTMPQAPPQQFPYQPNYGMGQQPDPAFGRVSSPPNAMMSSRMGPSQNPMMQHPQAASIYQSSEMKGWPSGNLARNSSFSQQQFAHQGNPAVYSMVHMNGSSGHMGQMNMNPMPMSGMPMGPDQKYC

On to `O=C(Cc1ccccc1)NNC(=O)Nc1cccc(Cl)c1`, for which the inhibition was 10.6% in test [1] and -0.2% in test [2].
In the same order, the values of `CCCCC(=O)NC(=S)Nc1cccc(Cl)c1N1CCCCC1` are 1.21% and -6.23%.
As to `O=C(NN=Cc1ccccc1O)c1cccc([N+](=O)[O-])c1`, the values for the inhibition in test [1] and in test [2] were 52.8% (active) and 51.8% (active), respectively.
Take `COc1ccc(C(=O)/C=C/c2cc(OC)c(O)c(OC)c2)c(F)c1`: the inhibition is 26.6% in test [1] and 17.7% in test [2].
In the same order, the values of `CCc1ccc(OCC(=O)NC(NC(=S)Nc2ccc(Cl)cc2)C(Cl)(Cl)Cl)cc1` (centres undefined) are -0.7% and 0.6%.
Regarding `COc1ccc2nc(C(F)(F)Cl)c(C#N)c(N)c2c1`, the results for the inhibition in test [1] and in test [2] were 24% and -0.89%, respectively.
In the same order, the values of `O=C(Nc1cccc(S(=O)(=O)N2CCCCC2)c1)c1ccc(S(=O)(=O)C(F)F)cc1` are 3.35% and 14.9%.
Take `O=C1c2ccc3c4c(ccc(c24)C(=O)N1c1cccc(O)c1)C(=O)N(c1cccc(O)c1)C3=O`: the inhibition is 30.3% in test [1] and 31% (active) in test [2].
In the case of `CCCCc1c(O)nc(SCC(=O)NCC2CCCO2)[nH]c1=O` (centres undefined), the inhibition in test [1] is -3.37%; in test [2], 6.46%.
For the compound `CNCC(C)COc1ccccc1OCc1ccccc1` (centres undefined), the inhibition is 2.54% in test [1] and 10.4% in test [2].
Consider `CCOC(=O)C1CCCN(c2c(NCCCN(C)c3ccccc3)c(=O)c2=O)C1` (centres undefined), for which the results for the inhibition in test [1] and in test [2] were -9.14% and -3.6%, respectively.
In the same order, the values of `Cc1cccc(C)c1OCC(=O)N(Cc1cccs1)C1CCS(=O)(=O)C1` (centres undefined) are 8.07% and 1.1%.
For the compound `COc1ccc([N+](=O)[O-])cc1NC(=O)Nc1cccc(Cl)c1`, the inhibition in test [1] was 19.4%; in test [2] it was 15.4%.
In the same order, the values of `CN1CCN(Cc2cc(COCc3ccccc3)c3cccnc3c2O)CC1` are 20.5% and 31% (active).
In the case of `COc1cccc(/C=N/NC(=O)C(C)n2nc(C)c([N+](=O)[O-])c2C)c1O` (centres undefined), the results for the inhibition in test [1] and in test [2] were 10.2% and 27.4%, respectively.
For the compound `O=C1/C(=C/c2cccnc2)SC(=S)N1C1CCS(=O)(=O)C1` (centres undefined), the inhibition in test [1] is -0.1%; in test [2], 21%.
For the compound `Cc1cccc(NNC(=O)C(=O)NNc2cccc(C)c2)c1`, the inhibition in test [1] is 18.6%; in test [2], 24.3%.
In the same order, the values of `COc1ccc(OCCOCC(O)CN2CCOCC2)cc1` (centres undefined) are -13.2% and -8.92%.
In the same order, the values of `O=C(N/N=C/c1c(O)ccc2ccccc12)c1ccc(Br)o1` are 57.3% (active) and 43.2% (active).
In the same order, the values of `Cc1cc2[nH]c3c4ccccc4nc(C)c3c2cc1C` are 20.5% and 33.8% (active).
With `COc1ccc(CCNC(=O)COc2ccc(N(C)S(=O)(=O)c3ccc(Cl)cc3)cc2)cc1`, the results for the inhibition in test [1] and in test [2] were 10.9% and 20.2%, respectively.
In the same order, the values of `COc1ccc(C(CC(=O)O)NC(=O)OC(C)(C)C)cc1` (centres undefined) are 4.59% and 3.31%.
As for `CC(C)(C)c1cc(C(=O)N/N=C/c2ccccc2O)n(-c2ccccc2)n1`, the inhibition was 35.7% in test [1] and 40.6% (active) in test [2].
In the same order, the values of `CSCc1cc(N(C)c2ccccc2)nc(-c2ccccn2)n1` are -19.7% and -1.49%.
With `Cc1cccc(/C=N/n2c(-c3ccncc3)n[nH]c2=S)c1`, the inhibition was 11.2% in test [1] and 2.95% in test [2].
As to `Cc1c(Cl)cccc1NC(=O)Nc1ccccc1C(N)=O`, the values for the inhibition in test [1] and in test [2] were 29.1% and 27.1%, respectively.
Regarding `NC(=O)c1sc2nc3c(c(-c4ccco4)c2c1N)CCCC3`, the inhibition in test [1] is 59.8% (active); in test [2], 32.4% (active).
In the same order, the values of `COc1cccc(/C=N/Nc2ncnc(Cl)c2N)c1O` are 78.1% (active) and 71.7% (active).
In the same order, the values of `CC1CC(C)CN(c2nc(NCc3ccco3)nc(N)c2[N+](=O)[O-])C1` (centres undefined) are 9.73% and 9.4%.
In the same order, the values of `CC1=C/C(=N\OS(=O)(=O)c2ccccc2)C(C)=CC1=O` are 19.7% and 9.07%.
For the compound `O=C(NCCCn1ccnc1)C(=O)NCc1ccc(Cl)cc1`, the values for the inhibition in test [1] and in test [2] were 20.3% and -1.8%, respectively.
In the same order, the values of `COC(=O)c1ccc(NC(=O)Cn2c(-c3nonc3N)nc3ccccc32)cc1` are 17% and 3.85%.
In the same order, the values of `CCOc1ccc(S(=O)(=O)N2CCN(C(=O)COc3ccc(Br)cc3)CC2)cc1` are 14.4% and 14.7%.
In the same order, the values of `Cc1cc(/C=C2\SC(=S)N(C)C2=O)c(C)n1-c1cccc(O)c1` are 51.6% (active) and 38% (active).
On to `COc1ccc(CNS(=O)(=O)c2ccc3c(c2)N(C(C)=O)CC(C)S3)cc1` (centres undefined), for which the inhibition in test [1] was 7.83%; in test [2], 11.6%.
In the same order, the values of `CCOC(=O)c1cccc(NC(=O)CSc2nc3cccnc3n2C)c1` are 9.81% and 25.1%.
Turning to `Cc1sc2ncnc(Sc3nnnn3-c3ccccc3)c2c1C`, the inhibition in test [1] is 0.37%; in test [2], -6.56%.
